The list is not random: actives were taken first. Their share in the collection is about 1.1%.
VCAM1 TNFa inh – inhibitors of TNFa-induced VCAM1 expression, primary screen, imaging, HUVEC, TNFa stimulus, immunofluorescence. HUVEC TNFa-induced VCAM-1 immunofluorescence, high-content imaging. inhibition, % at 2 µM. 0.48% of 95,000 active. AID 802, 2007;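 active = inhibition above the batch mean plus 3 SD, with images confirmed as a hit by eye, cut at about 37% in these data; inconclusive = inhibition above that limit but hit not confirmed in images; inactive = inhibition not above that limit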;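 also: 0% = TNF-stimulated DMSO wells and 100% = unstimulated control wells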
E-sel TNF inh – E-selectin induction blockers in HUVEC – imaging, immunofluorescence, high content, primary screen; AID 1246, 2008; 0.71% of 120,000 active; inhibition, % at 2 µM; HUVEC TNFa-induced E-selectin immunofluorescence;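 active = inhibition above the batch mean plus 3 SD, and confirmed as a hit on visual image review, cut at about 43% in these data; inconclusive = passes the inhibition cutoff but fails visual image review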;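 also: 0% = TNF-stimulated DMSO wells and 100% = unstimulated control wells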
cytoskel mod – modifiers of F-actin cytoskeleton organization, primary screen, imaging, HUVEC, phalloidin staining, high-content imaging. AID 836, 2007. HUVEC TNFa F-actin phalloidin imaging. inhibition, % at 2 µM. 0.18% of 91,000 active;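 active = inhibition above the batch mean plus 3 SD and confirmed as a hit by visual image inspection, cut at about 30% in these data, passing the limit was not always enough; inconclusive = above the inhibition threshold but rejected on visual inspection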
HUVEC tox TNFa – cytotoxicity in TNFa-stimulated HUVEC, primary screen, cytotoxicity control for VCAM1 expression modulator project, imaging, Hoechst nuclei count; HUVEC TNFalpha-stimulated, Hoechst cell count; cell count reduction, % at 2 µM; 0.17% of 93,000 active; AID 848, 2007;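 active = cell count reduction exceeding the screen mean by over 5 SD, scaled to untreated wells per plate, cut at about 78% in these data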;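 also: cells counted after 24 h of TNF alpha exposure following the 1 h pretreatment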
* hit, by the source's call.

O=C(CN(CC1CCCO1)C(=O)CCC(=O)Nc1nccs1)NCc1ccc2c(c1)OCO2 (stereo not given) was read as VCAM1 TNFa inh -16, E-sel TNF inh 100*, cytoskel mod -5 and HUVEC tox TNFa -38.
CCc1ccc(CC2S/C(=C(\C#N)C(C)=O)NC2=O)cc1 (stereo not given) was read as VCAM1 TNFa inh -6, E-sel TNF inh 50*, cytoskel mod 15 and HUVEC tox TNFa -11.
`O=C1CC(c2cc(Br)ccc2F)c2cc3c(cc2N1)CCC3` (stereo not given) gave VCAM1 TNFa inh 82*, E-sel TNF inh -5 and cytoskel mod -40.
Nc1nnc(SCC(=O)NCc2ccc3c(c2)OCO3)s1 was read as VCAM1 TNFa inh 93*, E-sel TNF inh -6, cytoskel mod -3 and HUVEC tox TNFa -25.
For Cc1ccsc1/C=N/NC(=O)Cc1cccn1C the results were E-sel TNF inh 17.
`Cc1cc(C)cc(OCCCCCNCCO)c1` gave VCAM1 TNFa inh 96*, E-sel TNF inh -31, cytoskel mod 12 and HUVEC tox TNFa -2.
O=C(c1cc2ccccc2oc1=O)N(c1ccc(Cl)cc1)C1C=CS(=O)(=O)C1 (stereo not given) was read as E-sel TNF inh -13.
`Cc1cc(C(=O)NN=C2C3CC4CC(C3)CC2C4)c2ccccc2n1` gave VCAM1 TNFa inh 52*, E-sel TNF inh -3, cytoskel mod -47 and HUVEC tox TNFa 27.
O=C(Nc1ccc2oc(-c3cccnc3)nc2c1)c1ccc([N+](=O)[O-])o1 was read as E-sel TNF inh 97*.
For Cc1cccc2cc(C#N)c(SCC(=O)N3CCC(C)CC3)nc12 the results were VCAM1 TNFa inh -13, E-sel TNF inh 7, cytoskel mod 47 and HUVEC tox TNFa 7.
CCCOc1ccc(C(=O)C(CN2CCCC2)c2ccccc2)cc1 (stereo not given) was read as E-sel TNF inh 5.
`CC(C)CCNC(=O)c1nnc(Cc2ccc(Cl)cc2)o1` gave VCAM1 TNFa inh -3, E-sel TNF inh 70*, cytoskel mod -10 and HUVEC tox TNFa -2.
Screening O=C(Nc1nnc(C2CC2)s1)c1cc(-c2ccccc2)nn1-c1ccccc1 returned E-sel TNF inh 97*.
Screening O=[N+]([O-])c1cc2c(cc1/C=N/Nc1nc(Nc3ccccc3)nc(N3CCCCC3)n1)OCO2 returned VCAM1 TNFa inh -4, E-sel TNF inh 57*, cytoskel mod 7 and HUVEC tox TNFa -6.
Screening CCn1c(SCC(=O)N2CCOCC2)nc2c(c1=O)SC(C)C2 (stereo not given) returned VCAM1 TNFa inh -14, E-sel TNF inh 6, cytoskel mod -23 and HUVEC tox TNFa 28.
Screening Cc1nnc(SCC(=O)NCc2ccco2)n1Cc1ccccc1 returned VCAM1 TNFa inh 22, E-sel TNF inh -6, cytoskel mod -11 and HUVEC tox TNFa -23.
For CN(C(=O)COC(=O)C1c2ccccc2Oc2ccccc21)C1CCS(=O)(=O)C1 (stereo not given) the results were VCAM1 TNFa inh 0, cytoskel mod -5 and HUVEC tox TNFa -21.
`CCOc1ccc2ccccc2c1/C=N/n1cncn1` gave VCAM1 TNFa inh 88*, E-sel TNF inh 7, cytoskel mod -16 and HUVEC tox TNFa -29.
Cc1ccc2c(c1)C(c1ccc(F)cc1)N(C(=O)c1cc3ccccc3oc1=O)CC(=O)N2 (stereo not given) was read as E-sel TNF inh 95*.
COc1cccc(-c2cnc(NCc3cc(Cl)ccc3O)n2C)c1 was read as VCAM1 TNFa inh 21, E-sel TNF inh 60*, cytoskel mod 15 and HUVEC tox TNFa -16.
Screening NC(=O)[C@@H]1CCCNc2c(I)cc([N+](=O)[O-])cc2C(=O)N[C@@H](CCCN=C(N)N)C(=O)N[C@@H](CCCN=C(N)N)C(=O)N1 returned E-sel TNF inh -23.
For O=C(Nc1ccc(-c2nc3cccnc3s2)cc1)c1ccc(Br)o1 the results were VCAM1 TNFa inh 11, E-sel TNF inh 100*, cytoskel mod -17 and HUVEC tox TNFa -34.
For COc1ccc(Br)cc1CN(C)CC(=O)Nc1cccc(S(N)(=O)=O)c1 the results were E-sel TNF inh 5.
For CCOc1ccc2[nH]c(=O)c(CN(Cc3ccccc3)C(=O)N3CCCC3)cc2c1 the results were VCAM1 TNFa inh 9, E-sel TNF inh -2, cytoskel mod 50* and HUVEC tox TNFa -39.
Screening CS(=O)(=O)N1CCC(C(=O)N2CCN(c3ccc(F)cc3)CC2)CC1 returned E-sel TNF inh -10.
Screening CC(OC(=O)c1ccco1)C(=O)NC1CCCCC1 (stereo not given) returned VCAM1 TNFa inh -3, E-sel TNF inh 86*, cytoskel mod 17 and HUVEC tox TNFa 7.
For CCC(CC)C(=O)Nc1cccc(C(=O)c2ccccc2)c1 the results were VCAM1 TNFa inh 6, E-sel TNF inh 11, cytoskel mod -11 and HUVEC tox TNFa 0.
